“And” between values parts separate entries of the source, which are not always exact repeats. Identical values can stand only once. Inconclusive results are not listed. The source made the active and inactive calls.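 How the source made its calls, unless noted: active means normalized viability below 100% at a tested concentration; inactive means the rest.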
How the values were obtained:
[1] = growth inhibition of DIPG glioma cells, dose response, cell-based, SU-DIPG-XVII, MIPE5.0, CellTiter-Glo, qHTS (AID 1347060; cut-off not given, nearly all actives have AC50 up to about 26 µM;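 on AC50: cells exposed to compound for 48 hours before viability readout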); conditions: SU-DIPG-XVII viability, CellTiter-Glo ATP luminescence
[2] = growth inhibition of DIPG glioma cells, dose response, cell-based, SU-DIPG-XIII, MIPE4.0, CellTiter-Glo, qHTS (AID 1347061; cut-off not given, nearly all actives have AC50 up to about 37 µM;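 further: cells exposed to compound for 48 hours before readout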); conditions: SU-DIPG-XIII viability, CellTiter-Glo ATP luminescence
[3] = growth inhibition of DIPG glioma cells, dose response, cell-based, SU-DIPG-IV, MIPE4.0, CellTiter-Glo, qHTS (AID 1347063; cut-off not given, nearly all actives have AC50 up to about 30 µM;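 further: compound exposure lasted 48 hours before the viability readout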); conditions: SU-DIPG-IV viability, CellTiter-Glo ATP luminescence
[4] = growth inhibition of DIPG glioma cells, dose response, cell-based, SU-DIPG-XIII, MIPE5.0, CellTiter-Glo, qHTS (AID 1347064; cut-off not given, nearly all actives have AC50 up to about 23 µM;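 on AC50: cells exposed to compound for 48 hours before the viability read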); conditions: SU-DIPG-XIII viability, CellTiter-Glo ATP luminescence
[5] = viability loss in pontine glioma line – cell-based, SU-DIPG-XXV, MIPE5.0, CellTiter-Glo, qHTS, dose response (AID 1347065; cut-off not given, nearly all actives have AC50 up to about 26 µM;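 further: cells exposed to compound for 48 hours before ATP readout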); conditions: CellTiter-Glo ATP luminescence
[6] = SU-DIPG-VI glioma cell viability, MIPE4.0 library, CellTiter-Glo luminescence, qHTS (AID 1347066; cut-off not given, nearly all actives have AC50 up to about 30 µM;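 further: cells exposed to compound for 48 hours before readout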); conditions: CellTiter-Glo ATP luminescence
[7] = JHH-DIPG-1 glioma cell viability, MIPE5.0 library, CellTiter-Glo luminescence, qHTS (AID 1347067; cut-off not given, nearly all actives have AC50 up to about 26 µM;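 further: cells exposed to compound for 48 hours before readout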); conditions: JHH-DIPG-1 glioma viability, CellTiter-Glo ATP luminescence
[8] = SU-DIPG-XXV glioma cell viability, MIPE5.0 library, qHTS (AID 1347068; cut-off not given, nearly all actives have IC50 up to about 30 µM;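 on IC50: cells exposed to compound for 48 hours before viability readout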)
[9] = sensitizers of A549 cells to miR-34 induction, primary screen, imaging, A549 dox-inducible miR-34, nuclei and caspase counts (AID 1347080;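 active means compounds whose cell count with miR-34 switched on is under 0.7 times the count with it off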); conditions: A549 miR-34 inducible, Hoechst nuclei count, 48 h
[10] = survival rescue of mitochondrial mutant cells in low glucose, primary screen, MELAS cybrids, Rieske KO mouse fibroblasts, CellTiter-Glo (AID 1508586;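 active means mean z-score across replicates of 1.96 or higher in either the MELAS or the Rieske mutant cell line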;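 further: z relative to plate mean and SD of compound and empty wells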)
[11] = growth inhibition of DIPG glioma cells, dose response, cell-based, JHH-DIPG-1, MIPE4.0, CellTiter-Glo, qHTS (AID 1347062; cut-off not given, nearly all actives have AC50 up to about 27 µM;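 on AC50: cells exposed to compound for two days before readout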); conditions: JHH-DIPG-1 viability, CellTiter-Glo ATP luminescence
[12] = modifiers of HSF1 nuclear foci, imaging, Selleck Cancer Library (AID 1347162; in the data active means plate-normalised HSF1 focus index below about 0.46); conditions: human cells, at 10 µM; SSMD: measured here: HSF1 foci SSMD mean; cell count: measured here: cell number; plate-normalised HSF1 focus index: stronger effect = lower value
[13] = ovarian cancer cell viability with rucaparib, profiling panel, oncology-focused library, rucaparib conditional (AID 1508598); conditions: patient-derived ovarian cancer cells, CellTiter-Glo viability, 144 h, stronger effect = lower value
[14] = stronger effect = lower value, cell number ratio, induced over uninduced
[15] = measured here: relative caspase fold change +Dox/-Dox
[16] = measured here: total cells with miR-34 induction, stronger effect = lower value
[17] = measured here: total cells without miR-34 induction
[18] = MELAS cybrid survival, CellTiter-Glo 48 h, stronger effect = higher value
[19] = Rieske KO mouse fibroblast survival, CellTiter-Glo 72 h

Cc1cnc(-c2cc(N3CCN(C(=O)CCS(C)(=O)=O)CC3)ncc2Cl)c(C)c1
0.666: fold change [9, 15]
inactive: outcome [1] | outcome [2] | outcome [3] | outcome [4] | outcome [5] | outcome [6] | outcome [7] | outcome [8] | fold change [9, 14] 0.856 | z-score [10, 18] -0.296
10000: cell count [9, 17]
0.28: z-score [10, 19]
8550: cell count [9, 16]

CC1CCC(C(=O)N(c2cc(C#CC(C)(C)C)sc2C(=O)O)C2CCC(O)CC2)CC1 (stereo not drawn)
active: AC50 [1] 26.3 µM | AC50 [7] 23.5 µM
inactive: outcome [2] | outcome [11] | fold change [9, 14] 0.937 | z-score [10, 18] 0.177
0.832: fold change [9, 15]
7690: cell count [9, 16]
-0.0881: z-score [10, 19]
8210: cell count [9, 17]

Cc1cccc(-c2[nH]c(C(C)(C)C)nc2-c2ccc3nccnc3c2)n1
0.491 and 0.704: fold change [9, 15]
inactive: outcome [1] | outcome [8] | fold change [9, 14] 1.02 and 0.895 | plate-normalised HSF1 focus index [12] 1.09 | z-score [10, 18] -0.318 | viability ([13]; at 0.000305 µM, OCI-C5x cells, with rucaparib 10 µM, 100% = cells with rucaparib alone) 121% | viability ([13]; at 0.000305 µM, OCI-C5x cells, without rucaparib) 111% | viability ([13]; at 0.000305 µM, OCI-P5x cells, with rucaparib 20 µM, 100% = cells with rucaparib alone) 101% | viability ([13]; at 0.00122 µM, OCI-C5x cells, with rucaparib 10 µM, 100% = cells with rucaparib alone) 106% | viability ([13]; at 0.00122 µM, OCI-C5x cells, without rucaparib) 112% | viability ([13]; at 0.00488 µM, OCI-C5x cells, with rucaparib 10 µM, 100% = cells with rucaparib alone) 120% | viability ([13]; at 0.00488 µM, OCI-C5x cells, without rucaparib) 113% | viability ([13]; at 0.0195 µM, OCI-C5x cells, with rucaparib 10 µM, 100% = cells with rucaparib alone) 119% | viability ([13]; at 0.0195 µM, OCI-C5x cells, without rucaparib) 116% | viability ([13]; at 0.0195 µM, OCI-P5x cells, with rucaparib 20 µM, 100% = cells with rucaparib alone) 103% | viability ([13]; at 0.0781 µM, OCI-C5x cells, with rucaparib 10 µM, 100% = cells with rucaparib alone) 121% | viability ([13]; at 0.0781 µM, OCI-C5x cells, without rucaparib) 111% | viability ([13]; at 0.0781 µM, OCI-P5x cells, with rucaparib 20 µM, 100% = cells with rucaparib alone) 101% | viability ([13]; at 0.313 µM, OCI-C5x cells, with rucaparib 10 µM, 100% = cells with rucaparib alone) 119% | viability ([13]; at 0.313 µM, OCI-C5x cells, without rucaparib) 111% | viability ([13]; at 0.313 µM, OCI-P5x cells, with rucaparib 20 µM, 100% = cells with rucaparib alone) 112% | viability ([13]; at 0.313 µM, OCI-P5x cells, without rucaparib) 102% | viability ([13]; at 1.25 µM, OCI-C5x cells, with rucaparib 10 µM, 100% = cells with rucaparib alone) 124% | viability ([13]; at 1.25 µM, OCI-C5x cells, without rucaparib) 117% | viability ([13]; at 1.25 µM, OCI-P5x cells, with rucaparib 20 µM, 100% = cells with rucaparib alone) 121% | viability ([13]; at 5 µM, OCI-C5x cells, with rucaparib 10 µM, 100% = cells with rucaparib alone) 139% | viability ([13]; at 5 µM, OCI-C5x cells, without rucaparib) 142% | viability ([13]; at 5 µM, OCI-P5x cells, with rucaparib 20 µM, 100% = cells with rucaparib alone) 120%
4120 and 3500: cell count [9, 16]
-0.927: z-score [10, 19]
1.52: SSMD [12]
7730: cell count [12]
active: AC50 [2] 2.35 µM | AC50 [3] 20.9 µM | AC50 [4] 9.34 µM | AC50 [5] 10.5 µM | AC50 [6] 4.69 µM | AC50 [7] 5.9 µM | viability ([13]; at 0.000305 µM, OCI-P5x cells, without rucaparib) 95.1% | viability ([13]; at 0.00122 µM, OCI-P5x cells, with rucaparib 20 µM, 100% = cells with rucaparib alone) 100% | viability ([13]; at 0.00122 µM, OCI-P5x cells, without rucaparib) 98.3% | viability ([13]; at 0.00488 µM, OCI-P5x cells, with rucaparib 20 µM, 100% = cells with rucaparib alone) 99.5% | viability ([13]; at 0.00488 µM, OCI-P5x cells, without rucaparib) 98.9% | viability ([13]; at 0.0195 µM, OCI-P5x cells, without rucaparib) 95% | viability ([13]; at 0.0781 µM, OCI-P5x cells, without rucaparib) 97.3% | viability ([13]; at 1.25 µM, OCI-P5x cells, without rucaparib) 98.6% | viability ([13]; at 5 µM, OCI-P5x cells, without rucaparib) 90.7%
4050 and 3910: cell count [9, 17]

COc1cccc(OC)c1-c1cc(C(=O)NC2(C(=O)O)C3CC4CC(C3)CC2C4)nn1-c1ccnc2cc(Cl)ccc12 (stereo not drawn)
inactive: outcome [2] | outcome [11] | outcome [6] | outcome [8]
active: AC50 [1] 14.8 µM | AC50 [5] 18.6 µM

O=C1CCCC2=C1C(c1[nH]ncc1Cl)N=C(Nc1nc3ccccc3o1)N2 (stereo not drawn)
inactive: outcome [1] | outcome [2] | outcome [11] | outcome [6] | outcome [7] | outcome [8]

CNC(=O)c1c(F)cccc1Nc1nc(Nc2cc3c(cc2OC)CCN3C(=O)CN(C)C)nc2[nH]ccc12
inactive: fold change [9, 14] 0.926 | z-score [10, 18] -0.536
5320: cell count [9, 16]
-0.594: z-score [10, 19]
active: AC50 [1] 5.25 µM | AC50 [2] 0.235 µM | AC50 [3] 2.64 µM | AC50 [4] 0.934 µM | AC50 [5] 0.661 µM | AC50 [6] 0.0833 µM | AC50 [7] 3.32 µM | IC50 [8] 14.8 µM
5750: cell count [9, 17]
0.874: fold change [9, 15]

CCNC(=O)[C@H]1O[C@@H](n2cnc3c(N)nc(NCCc4ccc(CCC(=O)O)cc4)nc32)[C@H](O)[C@@H]1O
inactive: outcome [1] | outcome [2] | outcome [11] | outcome [5] | outcome [6] | outcome [7] | outcome [8]

Cc1ccc(C(C)(O)c2nc3ccccc3s2)c(C)c1 (stereo not drawn)
inactive: outcome [1] | outcome [2] | outcome [11] | outcome [4] | outcome [6] | outcome [7] | outcome [8]

Cc1cc(Nc2cc(N3CCN(C)CC3)nc(Sc3ccc(NC(=O)C4CC4)cc3)n2)n[nH]1
active: AC50 [1] 2.95 µM | AC50 [2] 18.7 µM | AC50 [3] 2.96 µM | AC50 [4] 6.61 µM | AC50 [5] 0.332 µM | AC50 [7] 10.5 µM | IC50 [8] 8.33 µM | z-score [10, 18] 2.79
0.793: fold change [9, 15]
inactive: fold change [9, 14] 0.993 | plate-normalised HSF1 focus index [12] 0.958
1560: cell count [9, 16]
6720: cell count [12]
-0.956: SSMD [12]
1.15: z-score [10, 19]
1580: cell count [9, 17]

C[C@@]1(C(=O)Nc2ccc(F)nc2)CCCN1c1nc(Nc2cc(C3CC3)[nH]n2)c2cccn2n1
active: AC50 [1] 0.263 µM | AC50 [2] 7.43 µM | AC50 [3] 0.0833 µM | AC50 [4] 0.0209 µM | AC50 [5] 0.0132 µM | AC50 [7] 0.186 µM | IC50 [8] 0.0742 µM

Cn1cnc2c(F)c(Nc3ccc(Br)cc3F)c(C(=O)NOCCO)cc21
inactive: outcome [6] | fold change [9, 14] 0.958 | z-score [10, 18] 0.0149
-0.207: z-score [10, 19]
4540: cell count [9, 17]
0.664: fold change [9, 15]
active: AC50 [1] 3.72 µM | AC50 [2] 4.18 µM | AC50 [11] 6.62 µM | AC50 [5] 5.25 µM | AC50 [7] 0.833 µM
4350: cell count [9, 16]
